Hit rate of the full screen: of about 5,500 compounds, about 2,000 (36%) were called active. About 18% were inconclusive and are not listed. Cut-off read from the data, not from the text of the source: active = normalized growth mostly below about 0.91 (no sharp cut-off); inconclusive = no clear call, values can overlap the other calls; inactive = mostly above about 0.92. The list shows a part of the results.
Experiment: chemical genetic growth profiling, strain panel (AID 1159580);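 note: tested at 20 µM; growth read once vehicle control cultures reached saturation at 30 °C; 1 = growth at the plate median or of vehicle wells; lower values mean less growth of the strain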
Conditions: S. cerevisiae deletion strains, growth OD

Measured: normalized growth

C=C1CC2C3C=C(C)C4=CC(=O)CC[C@]4(C)C3CC[C@]2(C)[C@@]1(OC(C)=O)C(C)=O (stereo partly drawn)
inactive: locus YHR030C, strain SLT2, stronger effect = lower value 0.955 | locus YHR079C, strain IRE1, stronger effect = lower value 0.933 | locus YJL095W, strain BCK1, stronger effect = lower value 0.955 | locus YJR066W, strain TOR1, stronger effect = lower value 0.922 | locus YLR113W, strain HOG1, stronger effect = lower value 0.92 | locus YNL183C, strain NPR1, stronger effect = lower value 0.876 | locus YOR231W, strain MKK1, stronger effect = lower value 0.955 | locus YPL256C, strain CLN2, stronger effect = lower value 0.916

From PubChem BioAssay AID1159580 (chemical genetic matrix, 2015)
